# Measured values: PubChem BioAssay (Tox21)
# Inconclusive results are not listed. Where a call stands in place of a potency, no number is given. Active and inactive are the calls of the source. Calls come from the whole dose curve; as a rule, active = well fitted activation curve with a large enough effect in the repeat runs; inconclusive = weak or mixed curves; inactive = flat fitted curve, though single readings scatter.
# Experiment: A CellTox Green Cytotoxicity Assay to monitor cytotoxicity in HEK293 cells - 8 hour (AID 1224884); note: nearly all actives have a fitted effect of over 35% in size
# Conditions: CellTox Green fluorescence; series mostly up to 76.8 µM
# Outline: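 HEK293 cells, 600/well, were preincubated 5 hours and then exposed to compounds at 37 C for up to 40 hours. A cell-impermeant cyanine dye staining dead-cell DNA was read by fluorescence at 0, 8, 16, 24, 32 and 40 h time points.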
row,SMILES,Potency
1,CC(C(=O)O)c1ccc2c(c1)Cc1cccnc1O2 (centres undefined),inactive
2,Cc1cc(SC2=C(O)C[C@@](CCc3ccc(N)cc3)(C(C)C)OC2=O)c(C(C)(C)C)cc1CO,inactive
3,Oc1ccc(CCNCCCCCCNCCc2ccccc2)cc1O,inactive
4,CCN(CCCCOC(=O)c1ccc(OC)c(OC)c1)C(C)Cc1ccc(OC)cc1 (centres undefined),inactive
5,O=Cc1ccc(Cl)c([N+](=O)[O-])c1,inactive
6,CC(C)CCCCCCCOC(=O)c1ccc(C(=O)OCCCCCCCC(C)C)c(C(=O)OCCCCCCCC(C)C)c1,inactive
7,Cc1ccc(NC(=O)c2ccc(CN3CCN(C)CC3)cc2)cc1Nc1nccc(-c2cccnc2)n1,inactive
8,O=S(=O)(O)c1cc(Cl)c(Cl)cc1Cl,inactive
9,Cc1nc(C)c(C)nc1C,inactive
10,CCn1nc(Cc2ccccc2)cc1C1CCN(C[C@H]2C[C@H](N(C)[C@@H](C(=O)O)C(C)C)C[C@@H]2c2cccc(F)c2)CC1,inactive
11,O=C(Cl)c1cc(Cl)cc(Cl)c1,inactive
12,c1ccc(CCNc2nc(-c3ccccc3)cs2)cc1,inactive
13,O=C(N[C@@H](Cc1ccccc1)[C@@H](O)C(=O)N1C[C@@H](O)[C@@H](O)C1)c1cc2cc(Cl)ccc2[nH]1,inactive
14,CC(C)(C)NCC(O)COc1ccc(NC(=O)NC2CCCCC2)cc1 (centres undefined),inactive
15,CC(C)(C)c1ccc(CCC=O)cc1,inactive
16,CC(C)(Cc1c[nH]c2ccccc12)NCC(O)COc1ccccc1C#N (centres undefined),inactive
17,CCOC(=O)CC(O)(CC(=O)OCC)C(=O)OCC,inactive

row,SMILES,Potency
1,CCCC(=O)OCCC(C)C,inactive
2,C[C@H](CN1CCCC1)C(=O)c1ccc(C(F)(F)F)cc1,inactive
3,C=CC(C)CCC=C(C)C (centres undefined),inactive
4,O=C(c1ccc(Cl)cc1)c1ccc(Cl)cc1,inactive
5,CCC(=O)O[C@]1(C(=O)COC)[C@@H](C)C[C@H]2[C@@H]3CCC4=CC(=O)C=C[C@]4(C)C3(F)[C@@H](O)C[C@@]21C (some centres undefined),inactive
6,COC(=O)C(C)(C)C,inactive
7,C=C[Si](OCC)(OCC)OCC,inactive
8,Oc1ccc(Oc2ccccc2)cc1,inactive
9,C=CC(O)CCCCC (centres undefined),inactive
10,O=C(OCCOCCOCCOC(=O)c1ccccc1)c1ccccc1,inactive
11,c1ccc(CN(Cc2ccccc2)Cc2ccccc2)cc1,inactive
12,CCCCCCCCCCCCSCCOCCO,inactive
13,Cc1c(N=C=O)cccc1N=C=O,inactive
14,CCC(CC)C(=O)O,inactive
15,O=C(O)c1ccccc1-n1cc(C(=O)O)c(=O)c2cc(Nc3c(F)cc(F)cc3Cl)c(Cl)cc21,inactive
16,Clc1cc(Cl)c2c(c1)N=C1CCCCCN1C2,inactive
17,C=C[Si]1(C)O[Si](C)(C=C)O[Si](C)(C=C)O[Si](C)(C=C)O1 (centres undefined),inactive
